Results on 15 molecules are retold here after PubChem BioAssay.

Molecules are shown by their SMILES. Calls of active or inactive are those of the source.

Assay [1] is described as follows: compound effects on lung adenocarcinoma cell viability – A549, calcein-AM fluorescence, 48 h, basal, profiling panel (AID 1162). As to conditions: higher = more signal.
A short description of assay [2]: compound effects on differentiated 3T3-L1 adipocyte viability – cell-based, 3T3-L1 adipocytes, calcein-AM fluorescence, 48 h, basal, profiling panel (AID 1163). The settings on record: 3T3-L1 adipocytes viability, higher = more signal.
Assay [3] in a line: compound effects on hepatocellular carcinoma cell viability – HepG2, calcein-AM fluorescence, 48 h, basal, profiling panel (AID 1164). The settings on record: higher = more signal.
A short description of assay [4]: compound effects on multiple myeloma cell viability – MM1S, calcein-AM fluorescence, 48 h, basal, profiling panel (AID 1165). As to conditions: higher = more signal.
A short description of assay [5]: calcein-AM signal in unstimulated myeloma cells – cell-based, calcein-AM fluorescence, 48 h, PK04 Diversity Set, profiling panel (AID 1166).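 Also: cells grown under basal conditions without added stimulus.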 As to conditions: RPMI8226 myeloma viability, higher = more signal.
Assay [6] in a line: JC-1 mitochondrial signal, unstimulated HepG2 cells – cell-based, JC-1 fluorescence, 24 h, 100 nL compound, profiling panel (AID 1167). As to conditions: HepG2 mitochondrial potential, higher = more signal.
The nature of assay [7]: JC-1 mitochondrial signal, unstimulated adipocytes – cell-based, JC-1 fluorescence, 3T3-L1 adipocytes, 24 h, 100 nL compound, profiling panel (AID 1168). The settings on record: JC-1 mitochondrial fluorescence, higher = more signal, called active from +8 up or from −8 down.
Assay [8] in a line: JC-1 mitochondrial signal, unstimulated myeloma cells – cell-based, JC-1 fluorescence, RPMI8226, 24 h, 100 nL compound, profiling panel (AID 1169). As to conditions: JC-1 mitochondrial potential fluorescence, higher = more signal.
Assay [9] is described as follows: JC-1 mitochondrial signal, unstimulated MM1S myeloma – cell-based, JC-1 fluorescence, 24 h, 100 nL compound, profiling panel (AID 1170). As to conditions: MM1S mitochondrial potential, higher = more signal.
The nature of assay [10]: resazurin metabolic signal in A549 cells – cell-based, resazurin fluorescence, 24 h, PK04 Diversity Set, profiling panel (AID 1171). The settings on record: A549 viability, higher = more signal, called active from +8 up or from −8 down.
Also: test concentration not given here.

Regarding `COc1cc2c(cc1OC)CN(C(=O)[C@H]1[C@@H]3C(=O)O[C@@H](c4ccccc4)[C@@H](c4ccccc4)N3[C@@H](c3ccc(O)cc3)[C@]13C(=O)Nc1ccc(C#CC4=CCCCC4)cc13)CC2`, the z-score in assay [1] is -0.59; in assay [2], 0.474; in assay [3], 0.679; in assay [4], -0.35; in assay [5], -2.23; in assay [6], -0.259. Also, the z-score in [7] was 2.83 (inactive); in assay [8] it was -0.243; in assay [9] it was -0.101; in assay [10], -0.435 (inactive).
On to `O=C1OCCC=C[C@H]2OC34C=CCN(CCN5CCOCC5)C(=O)[C@H]3N(CCCCCCO)C(=O)[C@@H]4C12` (stereo not given in full), for which the z-score is 0.758 in [1]; -3.63 in assay [2]; 0.821 in [3]; 1.32 in assay [4]; 0.477 in assay [5]; 1.07 in assay [6]. Also, the z-score in [7] is -0.347 (inactive); in [8], 0.0953; in assay [9], 0.341; in assay [10], 0.459 (inactive).
Take `O=C1c2ccccc2[C@](Cc2ccccc2I)(C(=O)NC2CC2)[C@H](c2ccc(CO)cc2)N1C1CCCCC1`: the z-score was 0.818 in assay [1]; 0.835 in assay [2]; 0.677 in [3]; -1.02 in [4]; -1.98 in assay [5]; 2.11 in [6]. Also, the z-score was 0.252 (inactive) in assay [7], -0.482 in assay [8], -0.299 in assay [9] and 0.91 (inactive) in assay [10].
As to `C=C(COC)/C(=C/C[C@@H](OC(C)=O)c1ccc(OCCO)cc1)c1cc(C(=O)OC)ccc1OC`, the z-score in [1] was -0.534; in assay [2], -0.0502; in [3], -0.0182; in assay [4] it was -1.25; in assay [5], -0.648; in [6], 0.592. The z-score in [7] was -0.512 (inactive); in [8], -0.729; in [9], -0.723; in assay [10] it was 0.916 (inactive).
Consider `O=C1c2ccccc2[C@@]2(Cc3ccccc3N(CC(F)(F)F)C2=O)[C@H](c2ccc(CO)cc2)N1Cc1ccccc1Cl`, for which the z-score in assay [1] is 0.609; in assay [2], 0.889; in assay [3], -0.0395; in assay [4], -0.354; in assay [5] it was -0.936; in [6] it was -0.0535. Also, the z-score in assay [7] is -0.483 (inactive); in assay [8] it was -0.131; in assay [9], 0.165; in [10] it was -0.142 (inactive).
For `CC(C)C(=C=CC[C@@H](O)c1ccccc1OCCO)CCO`, the z-score in assay [1] was 0.855; in [2], -1.23; in [3], -0.902; in assay [4], -0.314; in assay [5] it was 0.168; in assay [6], -1.03. Also, the z-score was 0.235 (inactive) in assay [7], 0.719 in [8], -0.0293 in assay [9] and 0.215 (inactive) in [10].
In the case of `C=CCC(OC(C)=O)[C@@H]1[C@@H](N(Cc2cccc3ccccc23)C(=O)c2ccc(-c3ccccc3)cc2)c2cc(OCCCO)ccc2N1C(=O)Cc1ccc(OC)cc1` (stereo not given in full), the z-score is 1.29 in [1]; 1.66 in assay [2]; 0.68 in [3]; -0.169 in [4]; 0.516 in assay [5]; 2.05 in [6]. The z-score was 0.324 (inactive) in assay [7], -0.217 in assay [8], -0.179 in assay [9] and 1.54 (inactive) in assay [10].
For the molecule `[N-]=[N+]=NCc1ccccc1C[C@]1(C(=O)N2CCOCC2)N=C(c2ccc(OCCCO)cc2)O[C@H]1c1ccccc1N=[N+]=[N-]`, the z-score in [1] was -1.37; in [2], 1.97; in assay [3], -0.956; in assay [4], -1.28; in assay [5], -3.42; in assay [6], 0.665. Further, the z-score was -0.817 (inactive) in assay [7], -1.1 in assay [8], -1.47 in [9] and -0.678 (inactive) in assay [10].
`C=C[C@H](COC(C)=O)N(C(=O)OC(C)(C)C)S(=O)(=O)c1ccc(Br)cc1`: the z-score in assay [1] was 1.67; in [2] it was 0.49; in assay [3], 1.36; in assay [4], -0.138; in assay [5], 0.0593; in [6] it was -0.87. Also, the z-score in assay [7] was -0.614 (inactive); in assay [8], -0.931; in assay [9], -0.406; in assay [10], 0.708 (inactive).
As for `CCOC(=O)C1=CCC(c2ccccc2)N(S(=O)(=O)CC[Si](C)(C)C)C1` (stereo not given), the z-score was -0.557 in assay [1]; -0.047 in assay [2]; 0.413 in assay [3]; -1.76 in [4]; 0.582 in [5]; 4.48 in assay [6]. For the same molecule, the z-score in [7] was -0.0119 (inactive); in assay [8], -0.119; in assay [9], -1.66; in assay [10] it was 0.866 (inactive).
On to `CC(C)[C@@H](CO)NC(=O)[C@H]1[C@@H](c2ccccc2)N(c2ccccc2)O[C@@H]1C`, for which the z-score was 0.407 in assay [1]; -0.159 in [2]; 0.319 in assay [3]; 0.714 in assay [4]; 0.285 in [5]; 0.324 in assay [6]. Also, the z-score in assay [7] was 0.392 (inactive); in assay [8], 0.354; in assay [9], -1.11; in assay [10], 0.959 (inactive).
Regarding `C=CCNC(=O)[C@H]1[C@@H]2C(=O)O[C@@H](c3ccccc3)[C@@H](c3ccccc3)N2[C@@H](c2ccccc2OCCO)[C@]12C(=O)Nc1ccc(C#CC3=CCCCC3)cc12`, the z-score in assay [1] is -1.64; in assay [2], 1.04; in assay [3], -4.21; in assay [4], -3.35; in [5], -4.07; in assay [6], -1.84. Further, the z-score in [7] was 2.75 (inactive); in assay [8], -0.853; in assay [9], -1.84; in assay [10] it was -1.27 (inactive).
Take `COCCCNC(=O)[C@@]1(Cc2ccccc2N=[N+]=[N-])N=C(c2ccc(OCCCO)cc2)O[C@H]1c1ccccc1N=[N+]=[N-]`: the z-score in [1] is -1.84; in assay [2], 0.954; in [3] it was -1.37; in assay [4] it was -1.88; in assay [5] it was -3.69; in [6], 1.77. Further, the z-score in assay [7] was 0.221 (inactive); in assay [8], -1.22; in [9], -2.03; in [10], -1.76 (inactive).
Take `C=CCOC(=O)[C@@H]1[C@H]2C(=O)O[C@H](c3ccccc3)[C@H](c3ccccc3)N2[C@H](c2ccc(OCCOC(=O)[C@@H]3C[C@@H]4C(=O)N[C@@H](CCCCN(C)C)C(=O)N4[C@@H]3c3ccc(O)cc3)cc2)[C@@]12C(=O)Nc1ccc(I)cc12`: the z-score is -0.303 in assay [1]; -0.247 in assay [2]; 0.295 in [3]; -0.7 in assay [4]; -0.857 in [5]; -1.93 in assay [6]. For the same molecule, the z-score is -0.171 (inactive) in assay [7], -0.95 in assay [8], -1.45 in assay [9] and 0.417 (inactive) in [10].
`C=CCOC(=O)[C@H]1[C@@H]2C(=O)O[C@@H](c3ccccc3)[C@@H](c3ccccc3)N2[C@@H](c2ccc(OCCOC(=O)[C@H]3C[C@H]4C(=O)N[C@@H](CC(C)C)C(=O)N4[C@H]3c3ccc(O)cc3)cc2)[C@]12C(=O)Nc1ccc(I)cc12`: the z-score in [1] is 0.709; in assay [2] it was -0.212; in assay [3] it was 1.8; in assay [4] it was -2.02; in assay [5], 0.0851; in assay [6], -0.626. In addition, the z-score in assay [7] was -0.804 (inactive); in assay [8] it was -0.418; in assay [9] it was -0.859; in assay [10] it was 0.0559 (inactive).
